From PubChem BioAssay (NCATS)
Results filed as inconclusive are left out. Activity calls are given as the source filed them. Unless noted, the call rests on the fitted dose curve; in most records, active means well fitted curve in the direction sought with a large enough effect; inconclusive means small, poorly fitted or top-dose-only effect, or another doubt; inactive means no such curve, though single readings can be large; an effect the other way counts as inactive or inconclusive.

What was measured:
[1] = biological target: Luciferin 4-monooxygenase (Photinus pyralis) (UniProt P08659); assay: Biochemical firefly luciferase enzyme assay for NPC (AID 624030);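 further: purified P. pyralis luciferase at 10 nM with luciferin and ATP substrate; 0% = DMSO and -100% = full luciferase inhibition by PTC124 control; nearly all actives have a fitted effect of over 70% in size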
Procedure, shortened: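 Direct inhibition of firefly luciferase enzyme (10 nM final, 50 mM Tris Acetate) assessed by luminescence within 5 minutes. Percent activity scaled between DMSO and PTC124 positive control, with concentration-effect curves classified by fit quality and response.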

[2] = S16 Schwann cell viability assay (CellTiter-Glo assay) (AID 624031);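 further: native untransfected S16 rat Schwann cells; cellular ATP luminescence as a viability measure; plate controls were DMSO-treated cells for no effect and cell-free wells for full effect; nearly all actives have a fitted effect of over 70% in size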
Procedure, shortened: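 Parental S16 cells, 24 h compound, 37 °C. ATP-luminescence viability; DMSO = 0% activity, empty wells as reference; curves classified by fit quality and efficacy.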

[3] = S16 Schwann cell PMP22 intronic element firefly luciferase assay (AID 624032);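 further: plate controls were DMSO for no effect and PTC124 positive control mean for full effect; nearly all actives have a fitted effect of over 30% in size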
Procedure, shortened: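 Luciferase reporter of PMP22 intronic-element expression in stably transfected S16 rat Schwann cells, read by ONE-Glo luminescence after 24 h compound exposure at 37 C. Activity scaled between DMSO (0%) and positive-control PTC124; concentration-effect curves quality-classified.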

[4] = S16 Schwann cell PMP22 intronic element beta-lactamase assay (AID 624044; calls by dose curve;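 further: 0% = DMSO and -100% = potassium clavulanate positive control; nearly all actives have a fitted effect of over 15% in size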); conditions: S16 rat Schwann cells, PMP22 element beta-lactamase FRET, 24 h; ratio activity, negative = inhibition: at 38.3 µM (top of the series)
Procedure, shortened: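 Rat S16 Schwann cells with beta-Lac driven by a PMP22 intronic element, compound-treated 24 h at 37 °C. LiveBLAzer FRET B/G read: 460 nm normalized to potassium clavulanate vs DMSO; 535 nm FRET as viability; concentration-effect curves classified.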

[5] = system: CP215; assay: qHTS profiling for inhibitors of Plasmodium falciparum proliferation (AID 504749);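 further: 0% = DMSO vehicle and full inhibition = artemisinin control; nearly all actives have a fitted effect of over 60% in size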; conditions: P. falciparum in erythrocytes, SYBR Green DNA, 72 h; series mostly up to 28.7 µM
Procedure, shortened: (§1)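 Three-day growth assay of blood-stage parasites in erythrocytes (0.3% parasitemia, 2.5% hematocrit) at 37 C, 5% CO2, quantified by SYBR Green DNA staining after overnight detergent lysis.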

[6] = system: CP335; assay: as above; conditions: P. falciparum in erythrocytes, SYBR Green DNA, 72 h; series mostly up to 28.7 µM
Procedure, shortened: as §1

[7] = biological target: Androgen receptor (Homo sapiens) (UniProt P10275); assay: qHTS assay for small molecule agonists of androgen receptor signaling (AID 588515; active means well fitted curve in the direction sought with a large enough effect in the signal ratio, with a control signal flat; the % refers to the signal ratio; further: on the % scale 0 is the no-effect control and ±100 the full control effect); conditions: AR-UAS-bla HEK293, beta-lactamase ratio, agonist 16 h; hits give high values
Procedure, shortened: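 EC50 and efficacy came from Hill fits of titrations (up to 92 uM) normalized to 30 nM R1881 as 100% and DMSO as 0%. Compound exposure was 16 h at 37 C on AR-UAS-bla HEK293 cells, with a 405/460/530 nm CCF4 fluorescence read.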

[8] = biological target: Androgen receptor (Homo sapiens) (UniProt P10275); assay: qHTS assay for small molecule antagonists of androgen receptor signaling (AID 588516; active means well fitted curve in the direction sought with a large enough effect in the signal ratio, with a control signal flat, not every such curve was filed as active; the % refers to the signal ratio; further: on the % scale 0 is the no-effect control and ±100 the full control effect)
Procedure, shortened: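 Cells were plated and incubated 5 h, compounds added in titration, then R1881 (10 nM final) as agonist. After 16 h at 37 C, CCF4 substrate was loaded for 2 h at room temperature and fluorescence measured.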

Androgen receptor (Homo sapiens), sequence (P10275 whole entry, looked up): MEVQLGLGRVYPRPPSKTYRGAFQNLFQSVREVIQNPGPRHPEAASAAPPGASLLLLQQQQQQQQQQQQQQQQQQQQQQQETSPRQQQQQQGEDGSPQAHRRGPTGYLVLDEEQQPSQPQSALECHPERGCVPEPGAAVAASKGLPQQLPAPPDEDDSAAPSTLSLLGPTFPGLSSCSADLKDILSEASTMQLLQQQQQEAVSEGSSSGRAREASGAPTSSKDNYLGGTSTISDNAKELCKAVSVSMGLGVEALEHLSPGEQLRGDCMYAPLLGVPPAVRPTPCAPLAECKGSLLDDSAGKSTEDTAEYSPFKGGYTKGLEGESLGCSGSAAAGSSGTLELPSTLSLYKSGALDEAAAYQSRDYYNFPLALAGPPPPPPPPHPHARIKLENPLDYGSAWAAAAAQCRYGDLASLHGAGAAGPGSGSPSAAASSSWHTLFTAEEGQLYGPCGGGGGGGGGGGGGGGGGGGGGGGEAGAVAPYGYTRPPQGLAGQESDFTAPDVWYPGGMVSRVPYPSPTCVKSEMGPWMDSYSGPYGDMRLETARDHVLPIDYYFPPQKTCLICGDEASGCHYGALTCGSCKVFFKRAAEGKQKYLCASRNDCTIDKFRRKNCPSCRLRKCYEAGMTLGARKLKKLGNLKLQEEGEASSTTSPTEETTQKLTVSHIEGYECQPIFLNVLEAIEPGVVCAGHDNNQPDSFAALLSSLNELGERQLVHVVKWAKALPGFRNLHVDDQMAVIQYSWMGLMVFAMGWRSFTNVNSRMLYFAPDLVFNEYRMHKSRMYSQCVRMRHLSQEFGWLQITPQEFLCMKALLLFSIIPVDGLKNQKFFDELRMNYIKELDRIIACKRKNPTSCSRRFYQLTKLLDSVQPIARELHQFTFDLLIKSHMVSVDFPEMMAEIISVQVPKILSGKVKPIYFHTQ
Luciferin 4-monooxygenase (Photinus pyralis), sequence (P08659 whole entry, looked up): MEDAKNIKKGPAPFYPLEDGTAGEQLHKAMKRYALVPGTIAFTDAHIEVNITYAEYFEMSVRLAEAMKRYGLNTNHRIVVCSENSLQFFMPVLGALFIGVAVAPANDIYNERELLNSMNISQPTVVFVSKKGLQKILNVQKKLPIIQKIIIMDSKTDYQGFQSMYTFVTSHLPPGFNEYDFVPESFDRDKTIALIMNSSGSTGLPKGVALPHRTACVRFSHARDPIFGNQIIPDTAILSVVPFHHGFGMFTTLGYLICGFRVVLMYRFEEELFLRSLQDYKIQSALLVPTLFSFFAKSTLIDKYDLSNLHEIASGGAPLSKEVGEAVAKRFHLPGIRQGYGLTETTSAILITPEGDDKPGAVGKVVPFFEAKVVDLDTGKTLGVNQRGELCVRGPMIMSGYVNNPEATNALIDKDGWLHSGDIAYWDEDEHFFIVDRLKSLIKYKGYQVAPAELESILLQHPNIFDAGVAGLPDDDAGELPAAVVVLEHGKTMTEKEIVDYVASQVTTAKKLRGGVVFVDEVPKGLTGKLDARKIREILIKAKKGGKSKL

CN1[C@H]2CC(OC(=O)[C@H](CO)c3ccccc3)C[C@H]1[C@H]1O[C@H]12 (stereo partly drawn)
inactive: Potency [1] | Potency [2] | Potency [3] | Potency [4] | Potency [5] | Potency [6]

CN(C)c1ccc(C2(c3ccc(N(C)C)cc3)OC(=O)c3cc(N(C)C)ccc32)cc1
inactive: activation [7] 19.5% | outcome [8]
